Reference: PubChem BioAssay AID686978 (National Center for Advancing Translational Sciences (NCATS), 2013)
In all, about 420,000 compounds went through this assay and about 64,000 (15%) were called active. Roughly 27% stayed inconclusive and do not appear here. The list is a sample of the results. Values without a mark were called inactive. The call rests on the fitted dose curve; in most records, active means well fitted inhibition curve with a large enough effect; inconclusive means small, poorly fitted or top-dose-only effect; inactive means flat fitted curve, though single readings scatter.

Experiment: qHTS for Inhibitors of human tyrosyl-DNA phosphodiesterase 1 (TDP1): qHTS in cells in absence of CPT; further: nearly all actives have a fitted effect of over 55% in size
Settings: DT40 Tdp1-/- hTDP1 cells, no CPT, ATP luminescence, 48 h; activity change, negative = growth inhibition: at 46.2 µM (top of the series)
In short: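 Luminescent ATP content (CellTiter-Glo) served as the growth readout. Knockout chicken DT40 cells expressing human TDP1 were exposed to compounds without camptothecin for a minimum 48 hr at 37 °C.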
On the % scale 0 is the no-effect control and ±100 the full control effect; potency means the concentration at half of the fitted maximal effect.

SMILES | activity change, negative = growth inhibition | Potency
CC(C)(C)NC(=O)C(=O)NCc1ccncc1 | -15.4% | –
N#Cc1ccc(COC(=O)Cn2nnc(-c3ccccc3)n2)cc1 | -19% | –
N#C[C@]1(S(=O)(=O)c2ccccc2)C[C@@H]2ON=C(c3cccc(Br)c3)[C@@H]2C1 | – | 6.51 µM (active)
OC(COCCC12CC3CC(CC(C3)C1)C2)CN1CCCCC1 (stereo not drawn) | – | 16.4 µM (active)
CC1=CC2=NC(=O)/C(=C/c3coc4ccccc4c3=O)C(=N)N2O1 | 1.53% | –
CCCCNC(=O)Cn1nc(C)c(S(=O)(=O)N2CCOCC2)c1C | 4.34% | –
CC1=NN(C(=O)CCCc2ccccc2)C(O)(C(F)(F)F)C1 (stereo not drawn) | 0.642% | –
CCCCOc1ccc(-c2ncc(C(=O)OCC)c(N)n2)cc1 | -18.9% | –
COc1ccc(N2CCN(C(=O)COc3ccc4c(C)cc(=O)oc4c3)CC2)cc1 | -28% | –
CCCC(=O)N=c1sc2cccc(F)c2n1C | -6.66% | –
Cc1ccc(-c2nc(=N)sn2Cc2ccccc2)cc1 | – | 4.47 µM (active)
CCOc1cc(/C=C(\C#N)C(=O)Nc2ccccc2C)ccc1OCc1cc(=O)n2nc(CC)sc2n1 | -11.1% | –
COc1ccc(C(=O)N(Cc2ccccc2)c2ccc(C)cc2)cc1S(=O)(=O)N1CCOCC1 | – | 14.6 µM (active)
CCOC(=O)Cc1csc(NC(=O)C(C)(C)C)n1 | -20.3% | –
Cc1cc(F)ccc1NC(=S)NCCc1ccccc1 | -10.9% | –
O=C(CC1Sc2ccccc2NC1=O)NNc1ccc(Cl)c(Cl)c1 (stereo not drawn) | – | 11.6 µM (active)
CCC(C)NC(=O)CN(C1CCCCC1)S(C)(=O)=O (stereo not drawn) | -11.3% | –
COc1ccc(-c2cc(=O)oc3cc(OC(C)C(=O)NCC4CCC(C(=O)O)CC4)ccc23)cc1 (stereo not drawn) | -16.3% | –
Cc1ccc(OCC(=O)Nc2cccc3c2CCCC3)cc1C | -27% | –
CC1(C)CC(=O)C2=C(C1)Nc1cc(C(=O)c3ccccc3)ccc1NC2c1ccccn1 (stereo not drawn) | -1.7% | –
O=C(CN(C(=O)c1csnn1)c1cccc(Cl)c1)NC1CCCC1 | -0.467% | –
Cc1ccc(CNC(=O)CCNS(=O)(=O)c2cccc3nonc23)cc1 | -8.67% | –
CC(=O)C[C@H](O)CC(=O)[C@@H]1OC(=O)[C@@H](C)C/C=C\Cc2ccccc21 | -11.3% | –
CC(C)n1ncc2c(C(=O)Nc3ccc(CC#N)cc3)cc(C3CC3)nc21 | – | 13 µM (active)
O=c1[nH][nH]c(C(F)(F)F)c1C=NCc1ccccc1Cl | -5.68% | –
COc1ccc(CC(=O)Nc2ccccc2NC(=O)c2ccco2)cc1OC | -8.13% | –
COc1ccc(NC(=O)CSc2nncc(=O)n2N)cc1OC | 1.09% | –

SMILES | activity change, negative = growth inhibition | Potency
COc1ccc(CNC(=O)COc2cccnc2[N+](=O)[O-])cc1 | 20.7% | –
Cc1nnc(SCC(=O)N2CCN(c3ccccc3)CC2)n1-c1ccccc1 | -7.19% | –
Cc1ccc(C(=O)NN(CCC#N)C2=NS(=O)(=O)c3ccccc32)cc1 | -5.12% | –
COc1ccc(-c2nc3c4ccccc4n(CC(=O)Nc4ccc(C(C)=O)cc4)c(=O)n3n2)cc1 | -1.26% | –
O=C(CSc1nnc(SCc2ccc(F)cc2)s1)Nc1ccc(C(=O)O)cc1 | 5.88% | –
CC1(C)NC(=O)N(CC(=O)Nc2ccc(-c3ccccc3)cc2)C1=O | -1.23% | –
Cc1ccc(S(=O)(=O)N[C@H](CO)C(C)C)cc1 | -8.67% | –
COC(=O)c1ccc(Cc2ccccc2)o1 | -14% | –
O=C(O)C1CCCN1c1nc(Cl)ccc1[N+](=O)[O-] (stereo not drawn) | -3.67% | –
COc1ccccc1N1CCC(N2CCN(CC(C)(C)C)C(CCO)C2)CC1 (stereo not drawn) | -21.9% | –
COc1cccc(CN2CCN(Cc3ccc4cccc(F)c4n3)CC2CCO)c1 (stereo not drawn) | -27.6% | –
COc1ccc(C)cc1NC(=O)CN(C)S(=O)(=O)c1ccc2c(c1)n(C)c(=O)c(=O)n2C | 6.24% | –
Cc1nn(CCCC(=O)NCc2ccccc2Cl)c(=O)c2nccn12 | -16.9% | –
Cn1cccc1C(=O)N1CCc2ccccc2C1 | 0.109% | –
Cc1noc(C)c1C(=O)NCCc1ccc(S(N)(=O)=O)cc1 | 7.32% | –
C=C(C)CNC(=S)N/N=C/c1ccccc1OCC(=O)O | 1.02% | –
COc1cc(OC)c(NC(=O)c2ccc(Br)o2)cc1Cl | -24.3% | –
Cc1ccc(OCCSc2nc(-c3cccs3)nc3cc(=O)[nH]n23)cc1Cl | – | 29.1 µM (active)
O=C(COC(=O)COc1cc(Cl)c(Cl)cc1Cl)NC1CC1 | -14.5% | –
CCOC(=O)Cc1csc(NC(NC(=O)OCC)(C(F)(F)F)C(F)(F)F)n1 | -14.5% | –
Cc1cc(=O)cc(C)[nH]1 | -0.466% | –
Cc1ccc(-n2ncc(C(=O)NC3CC3)c2C2CCN(C(=O)OC(C)(C)C)CC2)c(C)c1 | -18.3% | –
C=CCO/N=C(\C)c1c(O)c(C)c(-c2ccccc2)n(-c2ccccc2)c1=O | 4.5% | –
COc1ccc(NC(=S)NCCN2CCC(C)CC2)cc1 | 18.1% | –
O=C(Nc1ccc(F)cc1)C(=O)c1cn(CC(=O)N2CCOCC2)c2ccccc12 | 2.69% | –
COc1ccccc1NC(=O)c1oc2ccccc2c1NC(=O)C(C)C | – | 16.4 µM (active)
